Out of some 56,000 compounds screened, about 710 (1.3%) were called active. For the sample, actives were picked, then their nearest neighbours and some compounds at random. Unmarked numbers belong to inactive results.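 How the source made its calls: active means inhibition above the mean inhibition of all tested compounds plus 3 SD (cut at about 28% in these data); inactive means the rest.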

This assay in a line: cytotoxicity toward Jurkat T cells, primary screen, cytotoxicity control, cell-based, Jurkat E6.1, 60K MLSMR library (AID 463). The conditions noted are these: Jurkat E6.1 viability, ATP luminescence, 48 h; at 4 µM; stronger effect = higher value.
In the case of `CCOC(=O)CNC(=O)CSc1nnnn1-c1cc(C)ccc1C`, the inhibition (usually the relative decrease from the control value, in per cent) was -1.2%.
The figure for `CC1CCCCN1S(=O)(=O)c1ccc(C(=O)Nc2nnc(-c3cccs3)o2)cc1` (stereo not given) is 101% (active); for `CCOC(=O)N1CCN(C(=O)C2CC(c3ccc(F)cc3)=NO2)CC1` (stereo not given) it is -1.7%; for `Cc1ccc(S(=O)(=O)NC(=O)N2CCCC(C)(C)C2)cc1` it is -5.4%.
To `O=C1c2ccccc2-c2ncnc3c(N4CCOCC4)cc(N4CCOCC4)c1c23` belongs 6.4%; to `O=C1CCC(Cc2ccccc2)N1` (stereo not given), 0.5%.
As to `Cc1cccc(NC(=O)c2ccccc2NC(=O)C(C)(C)C)n1`, the inhibition is 2.6%.
On to `Cc1nnc(SCc2ccc(C(=O)c3ccc(Cl)cc3)o2)n1-c1ccccc1`, for which the inhibition was 2.9%.
On to `CCOC(=O)Cc1csc(NC(=O)CN(C)S(=O)(=O)c2ccc3c(c2)CCC(=O)N3)n1`, for which the inhibition was -0.9%.
The figure for `CCOC(=O)c1c(-c2ccc(C)cc2C)csc1NC(=O)CSc1nnnn1C` is 28.5% (active); for `CCOc1cc(-c2noc(CCC(=O)N3CCOCC3)n2)ccc1OC` it is -6.2%; for `CC1CCCN(Cc2nc3c(c(=O)n(C)c(=O)n3C)n2Cc2cccc3ccccc23)C1` (stereo not given) it is -3.6%.
To `CC(C)NS(=O)(=O)c1ccc(NC(=O)c2cccnc2)cc1` belongs 0.7%; to `COc1ccc(N2C(=O)CN=C2Nc2cccc(C)c2C)cc1OC`, -3%.
As for `O=C(Nc1nc(-c2ccncc2)cs1)C1COc2ccccc2O1` (stereo not given), the inhibition was 7.3%.
In the case of `CCN(CC)S(=O)(=O)c1cccc(C(=O)NCC(=O)OCC(=O)NCc2ccccc2)c1`, the inhibition was -5.9%.
The figure for `COC(=O)COc1ccc(S(=O)(=O)N2CCOCC2)cc1` is -6.6%.
To `COc1ccccc1NC(=O)CN1CCN(S(=O)(=O)c2ccc(Br)cc2)CC1` belongs -0.3%.
On to `CCc1nnc(NC(=O)c2ccc(S(=O)(=O)NC3CCCCC3)cc2)s1`, for which the inhibition is 27.4%.
The figure for `COc1cccc(N2CCN(C(=O)C3CCCN(S(=O)(=O)c4cnc[nH]4)C3)CC2)c1` (stereo not given) is 0.4%; for `Cc1nn(CC(=O)Nc2ccc3c(c2)nc(CN2CCCCC2)n3C)c(=O)c2ccccc12` it is 1.4%; for `CC(C)OCCCNc1ncnc2c1[nH]c1ccc(F)cc12` it is 87.6% (active).
As to `CCCCN=C(N)/C(C(=O)OCC)=C(\O)c1ccc(OC)cc1`, the inhibition is -0.7%.
The figure for `CCCC(NS(=O)(=O)c1ccc(OC)cc1)C(=O)O` (stereo not given) is 0.8%; for `CCOc1cccc(-n2nnnc2-c2ccc(OC)cc2)c1` it is 86.8% (active); for `CCOC(=O)CSC1=C(C#N)C(c2ccco2)C(C(=O)OCc2ccccc2)=C(C)N1` (stereo not given) it is 7.5%.
With `CCOC(=O)c1[nH]c2c(c1C)C(=O)CC(c1ccc(N(C)C)cc1)C2` (stereo not given), the inhibition was 1%.
To `CCCCC(=O)Nc1ccc(C(=O)NCCCn2ccnc2)cc1` belongs 57% (active).
The figure for `O=C(CN1CCN(S(=O)(=O)c2ccc(F)cc2)CC1)Nc1ccccc1F` is -6%.
The figure for `CCOC(=O)CCc1c(C)c2ccc(OCc3nn[nH]n3)c(C)c2oc1=O` is -2.2%.
In the case of `COc1ccc(N2C(=O)C3CCCN3C2c2cccs2)cc1` (stereo not given), the inhibition was -7.9%.
The figure for `O=C(CSc1nnc(-c2ccco2)n1-c1ccccc1)NCCc1ccccc1` is 0.2%.
To `COc1cc(C2C(C#N)=C(C)NC3=C2C(=O)CC(C)(C)C3)ccc1O` (stereo not given) belongs 5%; to `COc1ccc(Br)cc1S(=O)(=O)N1CCN=C1C`, 2.5%.
To `O=S(=O)(NCC1CCCO1)c1ccc2ccccc2c1` (stereo not given) belongs -0.5%; to `COc1ccc(-c2n[nH]c(C)c2-c2ccc(OC)c(OC)c2)c(O)c1`, 52% (active).
`CCOC(=O)N1CCN(S(=O)(=O)c2ccc(C(=O)Nc3ccc(F)cc3F)cc2)CC1`: the inhibition is 84.2% (active).
`CCOc1ccc(Nc2oc(Cc3ccccc3)nc2C#N)cc1`: the inhibition is -0.9%.
The figure for `CC(Nc1nc(N2CCCC2)nc2ccccc12)c1ccccc1` (stereo not given) is 4.2%; for `O=C(Nc1ccc(S(=O)(=O)N2CCCC2)cc1Cl)C1=COCCO1` it is 10.5%; for `OCCNCCCCOc1ccccc1F` it is 3%.
To `CCc1nnc(NC(=O)CSc2nnc(-c3ccncc3)n2Cc2ccccc2)s1` belongs -9.3%.
The figure for `CC(C)C1N=C2c3ccccc3N=C(SCC(=O)c3ccc(O)c(O)c3)N2C1=O` (stereo not given) is 50.8% (active); for `CCOc1ccc(-c2nnc3ccc(SC)nn23)cc1` it is 0.4%; for `CCCC(=O)Nc1ccc(C(=O)NCCCn2ccnc2)cc1` it is -15.7%.
In the case of `N#Cc1nc(-c2ccc(OCc3ccccc3)cc2)oc1NCCCN1CCOCC1`, the inhibition is -3.2%.
The figure for `COc1cc(Cl)c(S(=O)(=O)n2cnc(C)c2)cc1Cl` is 2.3%; for `Nc1nonc1-c1nc2ccccc2n1CCC(=O)O` it is 1.7%; for `Cc1ccc(S(=O)(=O)Nc2ccc3ncccc3c2)cc1` it is 69.4% (active).
To `CCOC(=O)c1cnc(SCC(=O)NCc2ccco2)nc1N` belongs -0.1%.
To `CCOCCCNC(=O)Cc1cc(=O)[nH]c(=O)[nH]1` belongs -4.5%; to `Cc1ccccc1Cn1c(=O)[nH]c2ccccc21`, 5.4%; to `CN(C)S(=O)(=O)c1cccc(C(=O)Nc2cccnc2)c1`, -3%.
Consider `CC(C)Cc1cc(C(=O)Nc2cc(Br)ccc2O)no1`, for which the inhibition was 60.7% (active).
The figure for `COc1ccc(-c2cc(C(F)(F)F)n3nc(C(=O)N4CCOCC4)c(Cl)c3n2)cc1` is -9.2%; for `Cc1nc2ccc(NC(=O)N3CCC(c4ccccc4)C3)cc2nc1C` (stereo not given) it is -3.3%.
To `Cc1nnc(N(Cc2ccco2)C(=O)c2ccno2)s1` belongs -0.7%; to `CN(C)c1ccnc2sc3c(=O)n(Cc4ccccc4)cnc3c12`, 14.6%; to `O=C(Nc1ccccc1C(F)(F)F)c1cc(-c2ccc(O)cc2)on1`, 16.9%.
To `Cc1ccc(S(=O)(=O)C2(S(=O)(=O)c3ccc(C)cc3)CCCC2)cc1` belongs 84% (active); to `CCOc1c(OC)cc(C2C(C#N)=C(N)Oc3n[nH]c(-c4ccncc4)c32)cc1OC` (stereo not given), -1.9%.
For `Cc1ccc(-c2noc(CSc3nnnn3-c3ccccc3)n2)cc1`, the inhibition was -2.2%.
To `O=C(Oc1cccnc1)c1cc2ccccc2oc1=O` belongs 4.5%.
The figure for `COc1ccc(CCN2C(=O)c3[nH]nc(-c4ccccc4O)c3C2c2ccc(C)cc2)cc1OC` (stereo not given) is 11.1%; for `COc1ccc(N(Cc2cc3cc(OC)ccc3[nH]c2=O)S(C)(=O)=O)cc1` it is 8.7%; for `CN(C)CCCn1c(N)c(C#N)c2nc(C#N)c(C#N)nc21` it is 1.9%.
The figure for `O=C(O)Cc1ccc(NC(=O)C2CCCCC2C(=O)O)cc1` (stereo not given) is -4.1%.
As for `CCOc1ccc(-c2nnc(-c3ccco3)o2)cc1`, the inhibition is 8.6%.
Consider `CC1CCN(C(=O)Cn2cc(C(=O)c3ccco3)c3ccccc32)CC1`, for which the inhibition was 2.8%.
The figure for `CCCc1[nH]nc2c1C(C1CC=CCC1)C(C#N)=C(N)O2` (stereo not given) is 5.6%; for `CCNS(=O)(=O)c1ccc(NC(=O)Nc2cccc(OC)c2)cc1` it is -3.7%.
The figure for `O=C(Nc1cc(N2CCOCC2)ncn1)NC1(C(F)(F)F)Oc2ccc(Cl)cc2O1` (stereo not given) is 72.6% (active); for `Cc1ccc(C2c3c(oc4ccc(C)cc4c3=O)C(=O)N2CCCN2CCOCC2)cc1` (stereo not given) it is 3.9%; for `CCc1nnc(NC(=O)C2CCCN2S(=O)(=O)c2ccccc2)s1` (stereo not given) it is 2.3%.
The figure for `COCCNCCOCCOc1cccc(OC)c1` is 5.4%; for `CCOc1ccccc1C(=O)NCCCn1ccnc1` it is 9.7%.
For the compound `CN1CCN(c2ccc(NC(=O)COc3ccc(Cl)cc3Cl)cc2)CC1`, the inhibition was -0.1%.
The figure for `CCC(C)Sc1nnc(-c2c[nH]c3ccccc23)n1CCOC` (stereo not given) is 6%; for `COC(=O)C(C)n1cnc2c(nnn2-c2cccc(Cl)c2)c1=O` (stereo not given) it is 6%; for `CN(Cc1ccccc1)C(=O)CCNC(=O)Cn1cnc2ccccc2c1=O` it is 7.8%.
As to `Cc1cc(C(=O)OCC(=O)NCc2ccco2)c(C)n1-c1ccccc1`, the inhibition was 75.4% (active).
To `CCc1ccc(N(CC)c2ncnc3nc[nH]c23)cc1` belongs 0.9%; to `CCn1c(=N)c(S(=O)(=O)c2ccc(F)cc2)cc2c(=O)n3ccccc3nc21`, -7%; to `CCOc1ccc2nc(SC(CC)C(=O)Nc3cc(C)on3)sc2c1` (stereo not given), 1%.
To `CC(C)Oc1ccc(C(=O)Nc2cc(=O)n(C)c(=O)n2C)cc1` belongs 2.6%.
The figure for `CCN1CCCC1CNc1ncnc2c1[nH]c1ccc(F)cc12` (stereo not given) is 3.2%; for `CCOc1cc(CN2CCN(C(=O)CC(C)C)CC2)ccc1OC` it is -0.1%; for `COc1ccc(OCc2cccc(C(=O)N3CCCC3)c2)cc1` it is -5.2%.
In the case of `COc1ccc(C2=NOC(C(=O)NCc3ccco3)C2)cc1OC` (stereo not given), the inhibition was 85.8% (active).
With `CCC(=O)c1ccc(OCC(O)CN2C(=O)NC(C)(C)C2=O)cc1` (stereo not given), the inhibition is -6.4%.
The figure for `Cc1nc(CNS(=O)(=O)c2cccnc2)cs1` is 2.3%.
The figure for `CC1=NC2(CCCc3c2no[n+]3[O-])N(O)C1(C)C` (stereo not given) is 12.1%.
For the compound `Cn1c(=O)cc(SCC(=O)N2CCCC2)c2cc(Cl)ccc21`, the inhibition was 3.9%.
As to `C=CCSc1nc2c(c(=O)[nH]1)C(C(C)C)C(C#N)=C(N)O2` (stereo not given), the inhibition is 0.8%.
The figure for `CC(=O)Nc1ccc(S(=O)(=O)Nc2cccc(NC(=O)C(C)(C)C)c2)cc1` is 7.9%.
